Assay outcomes (PubChem BioAssay)
Sampled rows, rich in hits. Any-hit rate of the full collection: about 1.8%.
Myeloid diff 2: promotes myeloid progenitor differentiation. ER-HoxA9 myeloid progenitors, lysozyme-GFP differentiation, flow cytometry. 1% of 360,000 active. AID 624256. calls only at 10 µM;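 active means normalized GFP-positive differentiation at or above the plate's own cutoff, the solvent-only control mean plus 3 SD; inconclusive means no clear call, values can overlap the other calls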;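 further: cells exposed to compound for four days before flow analysis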
CIT2-GFP yeast: modulators of TOR pathway CIT2-GFP in S. cerevisiae; S. cerevisiae CIT2-GFP strain, flow cytometry, 3 h; 100 means same as DMSO wells; GFP response vs DMSO, % at 10 µM; 0.065% of 320,000 active;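 active means GFP response relative to DMSO above a set limit, near the screen mean plus 3 SD, cut at about 150% in these data; inconclusive means Fewer than 70 cells measured for a yeast strain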;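 further: ratio of well median GFP fluorescence to mean of DMSO wells on the plate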
MEP2 TOR yeast: alters MEP2-GFP fluorescence in TOR pathway yeast screen; S. cerevisiae MEP2-GFP strain, flow cytometry GFP, 3 h; 100% = DMSO control level; GFP response vs DMSO, % at 10 µM; 0.51% of 330,000 active;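 active means GFP response versus DMSO above a set limit, roughly screen mean plus 3 SD, cut at about 180% in these data; inconclusive means fewer than 70 cells counted for a yeast strain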;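 further: median GFP fluorescence of the barcode-gated MEP2-GFP cells per well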
LAP4-GFP MLPCN: alters LAP4-GFP fluorescence in TOR pathway yeast screen; 0.34% of 320,000 active; S. cerevisiae LAP4-GFP multiplex, flow cytometry GFP, 3 h; median GFP as percent of DMSO wells; GFP response vs DMSO, % at 10 µM; AID 2023;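 active means GFP response vs DMSO above a set limit, about the screen mean plus 3 SD, cut at about 150% in these data; inconclusive means under 70 cell events counted for the yeast strain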
AGP1-GFP MLPCN: alters AGP1-GFP fluorescence in TOR pathway yeast screen; 0.02% of 320,000 active; GFP response vs DMSO, % at 10 µM; S. cerevisiae AGP1-GFP multiplex flow cytometry, 3 h; GFP as percent of DMSO wells; AID 2066;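 active means GFP response relative to DMSO above a set limit, near screen average plus 3 SD, cut at about 150% in these data; inconclusive means fewer than 70 cells counted for the yeast strain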;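 further: median GFP channel fluorescence of the gated AGP1 strain per well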
RPL19A-GFP yeast: yeast TOR pathway RPL19A-GFP modulation | 0.3% of 330,000 active | percent response vs DMSO, % at 10 µM | S. cerevisiae RPL19A-GFP strain, flow cytometry, 3 h; stronger effect = lower value | AID 2025;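 active means percent response vs DMSO below 50%; inconclusive means fewer than 70 events counted for the yeast strain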;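 further: median channel GFP fluorescence of the barcoded RPL19A-GFP strain; ratio of sample median GFP to plate DMSO average so 100% = DMSO; lower means less RPL19A-GFP as with rapamycin TOR inhibition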
An asterisk follows results filed as active; i = inactive; ? = inconclusive; nt = no result shown; + = active, no number; [ ] = another dose, or the depositor's remark.

SMILES	Myeloid diff 2	CIT2-GFP yeast	MEP2 TOR yeast	LAP4-GFP MLPCN	AGP1-GFP MLPCN	RPL19A-GFP yeast
Cc1cc(=O)[nH]c(N2CCCNCC2)n1	i	109.5	111.0	91.2	103.5	106.8
CCc1nn(CC(=O)NCCCN(C)Cc2ccccc2)c(=O)c2cc3sc(C)cc3n12	i	91.9	97.5	88.0	92.6	98.1
CCOCC(=O)Nc1cc(Cl)ccc1C	i	102.2	104.7	107.5	104.9	101.7
Cc1ccc(-c2noc(CCCC(=O)N3CCOCC3)n2)cc1	i	?	287.1*[may fluoresce violet]	103.0	21.1	19.8*[may fluoresce violet]
N#C/C(=C\c1c(N2CCCCCC2)nc2ccccn2c1=O)C(=O)NC1CCS(=O)(=O)C1 (stereo unspecified)	i	106.4	181.0*	118.8	100.7	105.0
Cc1cccc(C)c1NC(=O)CN(C)CC(=O)Nc1sc2c(c1C(N)=O)CCC2	i	89.5	91.5	102.4	103.3	94.0
CSc1ccc(Cl)c(C(=O)NCCOc2cc(C(C)C)ccc2C)c1	i	93.0	95.8	95.5	94.2	92.2
Cc1cccc(OCC(=O)NNC(=O)c2cc3ccccc3oc2=O)c1	i	?	210.7*[may fluoresce violet]	93.6	26.6	60.4
COc1cccc(CC(=O)Nc2ncc(C)s2)c1	i	?	189.9*[may fluoresce violet]	65.6	?	44.7*[may fluoresce violet]
COc1ccc2ccccc2c1/C=N/NC(=O)CC1(C)OCCCO1	i	95.2	97.8	94.1	93.1	102.1
COC(=O)C1=C(C)N(CC2CC2)C(=NCc2cccc(C(F)(F)F)c2)N[C@H]1c1ccccc1	+	99.3	105.2	102.8	105.1	98.1
CN(CC(=O)Nc1ccccc1Cl)C(=O)CSc1nnc(N)s1	i	?	129.0	?	?	40.3*[may fluoresce violet]
Cc1nc2ccccc2n1-c1ccccc1	i	108.0	100.6	99.7	110.2	103.3
CCCc1cc(=O)n2[nH]c(NCc3ccc(OC)cc3)nc2n1	i	85.8	95.5	112.9	98.4	95.5
COc1cccc(OCC(=O)N2CCCc3ccccc32)c1	i	103.0	222.5*	144.5	121.2	86.2
O=C(c1cccnc1)N1N=C(C2CCCCC2)CC1(O)C(F)(F)F (stereo unspecified)	i	98.0	98.2	91.3	100.4	97.8
COCCOC(=O)C(C#N)c1nc2ccccc2nc1N1CCN(Cc2ccccc2)CC1 (stereo unspecified)	+	112.2	103.9	104.2	107.3	99.8
Cc1cccc(NC(=O)CS(=O)(=O)c2cn(C)c3ccccc23)c1C	+	101.7	97.8	95.0	105.3	98.6
Cc1cc2oc(=O)cc(-c3cc4ccccc4o3)c2cc1O	i	98.0	96.6	102.5	104.7	97.3
O=C(CN1C(=O)S/C(=C\c2ccc(F)cc2)C1=O)NCCCn1ccnc1	i	?	154.2	62.1	13.4	18.1*[may fluoresce violet]
Cn1c(=O)c(C(=O)Nc2ncccc2O)c(O)c2ccccc21	i	49.1	104.8	88.0	28.7	30.4*
COc1ccc(-n2cc3c(-c4cccc(Br)c4)nnc(C)c3n2)cc1	+	83.4	95.1	99.4	78.9	97.9
COC(=O)c1c(NC(=O)c2cccs2)sc2c1CCC(C)C2 (stereo unspecified)	i	?	222.6*[may fluoresce violet]	97.0	nt	54.4
COc1cc(NC(=O)Nn2cnnc2)cc(OC)c1OC	+	106.7	101.3	104.2	109.4	101.1
O=c1c2ccccc2n(CC(O)CN2CCCCC2)c2ccccc12 (stereo unspecified)	i	?	168.8	76.2	?	31.6*[may fluoresce violet]
SMILES	Myeloid diff 2	CIT2-GFP yeast	MEP2 TOR yeast	LAP4-GFP MLPCN	AGP1-GFP MLPCN	RPL19A-GFP yeast
CC(=O)Nc1ccc(S(=O)(=O)N(C)C2CCN(C)CC2)cc1	i	99.6	103.0	89.4	98.7	99.6
Cc1noc(C)c1S(=O)(=O)Nc1ccc(C#N)cc1	i	155.6*[may fluoresce green]	105.7	103.1	117.7	91.6
Nc1[nH]c(=O)ncc1F	i	62.9	89.3	260.7*[may fluoresce red]	65.9	?
CSc1cccc(NC(=O)C2CCCN(S(=O)(=O)c3cccs3)C2)c1 (stereo unspecified)	i	?	?	?	?	16.1*[may fluoresce violet]
O=[N+]([O-])c1ccc(-[n+]2ccc3ccccc3c2)c([N+](=O)[O-])c1	+	94.4	96.7	100.9	96.5	96.8
O=C(NCc1cc(C(F)(F)F)ccc1Cl)c1cccc2c1C(=O)c1ccc(N3CCC(Cc4ccccc4)CC3)cc1S2(=O)=O	+	100.1	103.0	94.3	100.0	95.5
CC(C)OCCCNC(=O)CN1C(=O)CSc2ccc(S(=O)(=O)N3CCCCC3)cc21	i	96.3	99.6	100.2	101.6	102.1
CC1CN(C(C)C(=O)NNC(=O)c2ccc(F)cc2)CC(C)O1 (stereo unspecified)	+	94.9	96.7	96.2	98.7	94.9
COc1ccc(/C(C)=N/NC(=O)c2ccc(N(C)C)cc2)cc1	i	112.0	109.3	101.6	110.4	104.8
Cc1nc(C)c(-c2csc(Nc3ccc(O)c(C(=O)O)c3)n2)s1	i	103.2	107.7	104.8	109.6	107.1
N#Cc1cc2c(=O)n3ccccc3nc2n(-c2ccccc2Cl)c1=O	+	101.5	107.6	90.1	94.6	105.3
COc1cccc(-c2nn3c(-c4ccco4)nnc3s2)c1	i	?	?	?	?	17.3*[may fluoresce violet]
CCCN1C2=NS(=O)(=O)CCN2c2ccccc21	i	?	260.1*[may fluoresce violet]	85.0	30.5	nt
CN(Cc1ccccc1)CC(O)COc1ccc(CNCCc2cccnc2)cc1 (stereo unspecified)	i	106.9	?	?	?	?
COc1ccc(CCNC(=O)c2cc3c(=O)n4ccccc4nc3n(CCCN3CCOCC3)c2=N)cc1	i	101.3	103.9	97.7	97.0	101.7
O=C1ON=C(c2ccccc2)/C1=C/c1ccc(O)cc1	i	112.9	94.7	115.7	89.8	100.2
CN(C)CCCN1C(=O)C(=O)/C(=C(/O)c2ccncc2)C1c1ccccc1 (stereo unspecified)	i	?	288.5*[may fluoresce violet]	103.0	?	46.3*[may fluoresce violet]
COc1ccc(C(=O)c2oc3ccc(OC)cc3c2N)cc1	i	92.0	93.8	105.6	85.5	91.4
CCN(CCCNC(=O)C1CCN(C(=O)c2cc3sccc3n2C)CC1)Cc1ccccc1	i	?	283.4*[may fluoresce violet]	107.4	?	44.3*[may fluoresce violet]
